Laboratory results from PubChem BioAssay AID1159580 (chemical genetic matrix, 2015).
Out of some 5,500 compounds screened, about 2,000 (36%) were called active. Another 18% or so got no clear call; they are omitted. Cut-off read from the data, not from the text of the source: active = normalized growth mostly below about 0.91 (no sharp cut-off); inconclusive = no clear call, values can overlap the other calls; inactive = mostly above about 0.92. Some of the results follow.

Assay: chemical genetic growth profiling, strain panel (AID 1159580);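 note: tested at 20 µM; growth read once vehicle control cultures reached saturation at 30 °C; 1 = growth at the plate median or of vehicle wells; lower values mean less growth of the strain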
Settings: S. cerevisiae deletion strains, growth OD
[1] = locus YDL101C, strain DUN1, stronger effect = lower value
[2] = locus YHR030C, strain SLT2, stronger effect = lower value
[3] = locus YAL013W, strain DEP1, stronger effect = lower value
[4] = locus YAL040C, strain CLN3, stronger effect = lower value
[5] = locus YER002W, strain NOP16, stronger effect = lower value
[6] = locus YJR075W, strain HOC1, stronger effect = lower value
[7] = locus YNL175C, strain NOP13, stronger effect = lower value
[8] = locus YNL224C, strain SQS1, stronger effect = lower value
[9] = locus YOR083W, strain WHI5 (second series), stronger effect = lower value
[10] = locus YPL241C, strain CIN2, stronger effect = lower value
[11] = locus YMR263W, strain SAP30, stronger effect = lower value
[12] = locus YMR307W, strain GAS1, stronger effect = lower value
[13] = locus YNL153C, strain GIM3, stronger effect = lower value
[14] = locus YNL322C, strain KRE1, stronger effect = lower value

Measured: normalized growth

CC1SC(c2cccnc2)N(c2ccc(Cl)cc2)C1=O (stereo not given)
inactive: locus YAR019C, strain CDC15, stronger effect = lower value 0.948 | locus YBL105C, strain PKC1, stronger effect = lower value 0.971 | locus YBR135W, strain CKS1, stronger effect = lower value 0.964 | locus YBR136W, strain MEC1, stronger effect = lower value 0.959 | locus YBR160W, strain CDC28, stronger effect = lower value 0.967 | locus YDL017W, strain CDC7, stronger effect = lower value 0.972 | locus YDL028C, strain MPS1, stronger effect = lower value 0.955 | [1] 0.928 | locus YDL108W, strain KIN28, stronger effect = lower value 0.951 | locus YDR226W, strain ADK1, stronger effect = lower value 0.932 | locus YFL009W, strain cdc4, stronger effect = lower value 0.931 | locus YFL029C, strain CAK1, stronger effect = lower value 0.926 | locus YFR003C, strain YPI1, stronger effect = lower value 0.972 | locus YFR028C, strain CDC14, stronger effect = lower value 0.945 | locus YGR092W, strain DBF2, stronger effect = lower value 0.904 | [2] 0.871 | locus YHR205W, strain SCH9, stronger effect = lower value 0.725 | locus YIL147C, strain SLN1, stronger effect = lower value 0.952 | locus YJL128C, strain PBS2, stronger effect = lower value 0.987 | locus YJR016C, strain ILV3, stronger effect = lower value 0.926 | locus YJR066W, strain TOR1 (second series), stronger effect = lower value 0.704 | locus YKL048C, strain ELM1, stronger effect = lower value 0.922 | locus YKL101W, strain HSL1, stronger effect = lower value 0.779 | locus YKL193C, strain SDS22, stronger effect = lower value 0.947 | locus YML070W, strain DAK1, stronger effect = lower value 0.694 | locus YMR001C, strain CDC5, stronger effect = lower value 0.936 | locus YMR277W, strain FCP1, stronger effect = lower value 0.969 | locus YNL006W, strain LST8, stronger effect = lower value 0.967 | locus YNL161W, strain CBK1, stronger effect = lower value 0.953 | locus YNL207W, strain RIO2, stronger effect = lower value 0.91 | locus YNL222W, strain SSU72, stronger effect = lower value 0.96 | locus YOL078W, strain AVO1, stronger effect = lower value 0.937 | locus YOR061W, strain CKA2, stronger effect = lower value 0.919 | locus YOR329C, strain SCD5, stronger effect = lower value 0.953 | locus YPL209C, strain IPL1, stronger effect = lower value 0.969 | locus YPR025C, strain CCL1, stronger effect = lower value 0.961 | locus YPR106W, strain ISR1, stronger effect = lower value 0.957 | locus YPR111W, strain DBF20, stronger effect = lower value 0.965 | strain NNK1, stronger effect = lower value 0.944 | strain TSCII, stronger effect = lower value 0.946
active: locus YDL132W, strain cdc53, stronger effect = lower value 0.894 | locus YDL214C, strain PRR2, stronger effect = lower value 0.6 | locus YDR052C, strain DBF4, stronger effect = lower value 0.906 | locus YDR054C, strain cdc34, stronger effect = lower value 0.828 | locus YDR477W, strain SNF1, stronger effect = lower value 0.411 | locus YER123W, strain YCK3, stronger effect = lower value 0.466 | locus YER133W, strain GLC7, stronger effect = lower value 0.421 | locus YFR019W, strain FAB1, stronger effect = lower value 0.43 | locus YGR040W, strain KSS1, stronger effect = lower value 0.397 | locus YGR052W, strain FMP48, stronger effect = lower value 0.374 | locus YHR079C, strain IRE1, stronger effect = lower value 0.441 | locus YHR082C, strain KSP1, stronger effect = lower value 0.4 | locus YJL095W, strain BCK1, stronger effect = lower value 0.215 | locus YJL157C, strain FAR1, stronger effect = lower value 0.635 | locus YJR066W, strain TOR1, stronger effect = lower value 0.284 | locus YKL067W, strain YNK1, stronger effect = lower value 0.673 | locus YKL203C, strain TOR2, stronger effect = lower value 0.331 | locus YLR113W, strain HOG1, stronger effect = lower value 0.455 | locus YLR133W, strain CKI1, stronger effect = lower value 0.478 | locus YLR403W, strain SFP1, stronger effect = lower value 0.346 | locus YMR205C, strain PFK2 (second series), stronger effect = lower value 0.64 | locus YNL020C, strain ARK1, stronger effect = lower value 0.599 | locus YNL183C, strain NPR1, stronger effect = lower value 0.393 | locus YNL307C, strain MCK1 (second series), stronger effect = lower value 0.462 | locus YOR119C, strain RIO1, stronger effect = lower value 0.295 | locus YOR231W, strain MKK1, stronger effect = lower value 0.47 | locus YPL031C, strain PHO85, stronger effect = lower value 0.434 | locus YPL153C, strain RAD53, stronger effect = lower value 0.47 | locus YPL204W, strain HRR25, stronger effect = lower value 0.46 | locus YPL256C, strain CLN2, stronger effect = lower value 0.435

CN1C(=O)CCC1c1cccnc1 (stereo not given)
inactive: [3] 1.02 | [4] 1.02 | [5] 1 | [6] 1.01 | [7] 0.999 | [8] 1.01 | [9] 1.02 | [10] 1.01

O=C1CSC(c2cccnc2)N1c1ccc(Cl)cc1 (stereo not given)
active: locus YLR039C, strain RIC1, stronger effect = lower value 0.723 | locus YLR262C, strain YPT6, stronger effect = lower value 0.677
inactive: [3] 1 | locus YBR229C, strain ROT2, stronger effect = lower value 0.997 | [1] 0.978 | locus YDR150W, strain NUM1, stronger effect = lower value 0.997 | locus YEL061C, strain CIN8, stronger effect = lower value 0.977 | locus YGR078C, strain PAC10, stronger effect = lower value 1 | locus YGR229C, strain SMI1, stronger effect = lower value 0.984 | [2] 1.12 | locus YHR087W, strain rtc3, stronger effect = lower value 0.98 | locus YJR043C, strain POL32, stronger effect = lower value 0.983 | [6] 1 | locus YKL190W, strain CNB1, stronger effect = lower value 0.997 | locus YLR058C, strain SHM2 (second series), stronger effect = lower value 1.01 | locus YLR085C, strain ARP6, stronger effect = lower value 1 | locus YML094W, strain GIM5, stronger effect = lower value 0.957 | locus YMR219W, strain ESC1, stronger effect = lower value 0.992 | [11] 1.04 | [12] 1.01 | [13] 1.01 | locus YNL298W, strain CLA4 (second series), stronger effect = lower value 1 | [14] 0.995 | locus YNR030W, strain Alg12, stronger effect = lower value 0.994 | locus YPL055C, strain LGE1, stronger effect = lower value 0.986 | [10] 1.04 | locus YPR135W, strain CTF4, stronger effect = lower value 1.05

CCC1(C2=NCCN2)Cc2ccccc2O1 (stereo not given)
inactive: locus YAL021C, strain ccr4, stronger effect = lower value 0.996 | locus YAL026C, strain drs2, stronger effect = lower value 1.01 | locus YAL030W, strain snc1, stronger effect = lower value 1.01 | [4] 1.07 | locus YBL061C, strain skt5, stronger effect = lower value 1 | locus YBR009C, strain hhf1, stronger effect = lower value 1.01 | locus YBR023C, strain chs3, stronger effect = lower value 1.01 | locus YBR171W, strain sec66, stronger effect = lower value 1.02 | locus YBR231C, strain swc5, stronger effect = lower value 0.998 | locus YBR279W, strain paf1, stronger effect = lower value 1.01 | locus YCL011C, strain gbp2, stronger effect = lower value 1.02 | locus YCL016C, strain dcc1, stronger effect = lower value 1 | locus YCL061C, strain MRC1 (second series), stronger effect = lower value 1.01 | locus YCL061C, strain MRC1, stronger effect = lower value 1 | locus YCL069W, strain vba3, stronger effect = lower value 1.01 | locus YCR088W, strain abp1, stronger effect = lower value 1.02 | locus YDL005C, strain med2, stronger effect = lower value 1 | locus YDL040C, strain nat1, stronger effect = lower value 1.01 | locus YDR001C, strain nth1, stronger effect = lower value 1.01 | locus YDR069C, strain doa4, stronger effect = lower value 1 | locus YDR137W, strain rgp1, stronger effect = lower value 1.01 | locus YDR159W, strain sac3, stronger effect = lower value 0.991 | locus YDR195W, strain ref2 0.967 | locus YDR297W, strain sur2, stronger effect = lower value 1 | locus YDR334W, strain swr1, stronger effect = lower value 1.01 | locus YDR335W, strain msn5, stronger effect = lower value 1.01 | locus YDR363W, strain ESC2, stronger effect = lower value 1.03 | locus YDR392W, strain spt3, stronger effect = lower value 0.818 | locus YEL003W, strain gim4, stronger effect = lower value 1.01 | locus YEL037C, strain rad23, stronger effect = lower value 1.01 | locus YEL061C, strain CIN8 (second series), stronger effect = lower value 1.01 | [5] 1.01 | locus YER015W, strain faa2, stronger effect = lower value 1 | locus YER016W, strain bim1, stronger effect = lower value 1.01 | locus YER111C, strain swi4, stronger effect = lower value 1.01 | locus YER155C, strain BEM2 (second series), stronger effect = lower value 0.973 | locus YFR010W, strain ubp6, stronger effect = lower value 1.01 | locus YGL167C, strain pmr1, stronger effect = lower value 1 | locus YGL173C, strain kem1, stronger effect = lower value 1.01 | locus YGL227W, strain vid30, stronger effect = lower value 1.01 | locus YGL240W, strain doc1, stronger effect = lower value 0.989 | locus YGL253W, strain hxk2, stronger effect = lower value 1.02 | locus YHR013C, strain ard1, stronger effect = lower value 0.964 | locus YHR027C, strain rpn1, stronger effect = lower value 1.01 | locus YHR142W, strain chs7, stronger effect = lower value 1.02 | locus YJL092W, strain hpr5, stronger effect = lower value 1.01 | locus YJL095W, strain BCK1 (second series), stronger effect = lower value 1.01 | locus YJL115W, strain asf1, stronger effect = lower value 1 | locus YJL129C, strain trk1, stronger effect = lower value 0.996 | locus YJL154C, strain vps35, stronger effect = lower value 1.01 | locus YJL164C, strain tpk1, stronger effect = lower value 0.995 | locus YJL166W, strain qcr8, stronger effect = lower value 1 | locus YJL187C, strain SWE1, stronger effect = lower value 1.01 | locus YKL160W, strain elf1, stronger effect = lower value 0.99 | locus YKR026C, strain gcn3, stronger effect = lower value 1.02 | locus YKR091W, strain srl3, stronger effect = lower value 1 | locus YLL001W, strain dnm1, stronger effect = lower value 1.01 | locus YLL026W, stronger effect = lower value 1 | locus YLL041C, strain sdh2, stronger effect = lower value 1.01 | locus YLR027C, strain aat2, stronger effect = lower value 1.01 | locus YLR221C, strain rsa3, stronger effect = lower value 1.01 | locus YLR258W, strain gsy2, stronger effect = lower value 1 | locus YLR262C, strain YPT6 (second series), stronger effect = lower value 0.995 | locus YLR320W, strain mms22, stronger effect = lower value 1 | locus YLR342W, strain FKS1, stronger effect = lower value 1 | locus YLR357W, strain rsc2, stronger effect = lower value 1.01 | locus YLR370C, strain arc18, stronger effect = lower value 1.01 | locus YLR384C, strain iki3, stronger effect = lower value 1.01 | locus YML120C, strain ndi1, stronger effect = lower value 1.01 | locus YMR058W, strain fet3, stronger effect = lower value 1.01 | locus YMR125W, strain sto1, stronger effect = lower value 1.01 | locus YMR129W, stronger effect = lower value 1 | locus YMR205C, strain PFK2, stronger effect = lower value 1 | locus YMR231W, strain pep5, stronger effect = lower value 1 | [11] 1.01 | [12] 1.03 | locus YNL071W, strain lat1, stronger effect = lower value 1.01 | [13] 0.99 | [7] 1.01 | locus YNL197C, strain WHI3, stronger effect = lower value 1.01 | locus YNL209W, strain ssb2, stronger effect = lower value 1 | [8] 1.01 | locus YNL248C, strain rpa49, stronger effect = lower value 1 | locus YNL322C, strain KRE1 (second series), stronger effect = lower value 1 | [14] 1.01 | locus YNR049C, strain mso1, stronger effect = lower value 1.01 | locus YOR001W, strain rrp6, stronger effect = lower value 1 | locus YOR070C, strain gyp1, stronger effect = lower value 1.01 | locus YOR080W, strain dia2, stronger effect = lower value 0.994 | [9] 1 | locus YOR083W, strain WHI5, stronger effect = lower value 0.994 | locus YOR106W, strain vam3, stronger effect = lower value 1.01 | locus YOR265W, strain rbl2, stronger effect = lower value 1.01 | locus YOR270C, strain vph1, stronger effect = lower value 1.03 | locus YOR290C, strain snf2, stronger effect = lower value 0.965 | locus YPL051W, strain arl3, stronger effect = lower value 1 | locus YPL078C, strain atp4, stronger effect = lower value 1 | locus YPL106C, strain sse1, stronger effect = lower value 0.984 | locus YPL240C, strain hsp82, stronger effect = lower value 0.991 | [10] 1.01
